Assay results reported in PubChem BioAssay (NCI).
Where “and” joins values, the source holds several entries; their conditions need not be identical. Equal values may be shown once. The panel holds about 83,000 compounds, 20% with a hit somewhere; the sample as a whole holds those more often.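 Values shown are percent growth following 48 h exposure of cells in 96-well plates to a single concentration of compound; below 10 was considered active.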 Calls of active or inactive are those of the source.

Legend:
Test in all cases: NCI-60 one-dose screen, 48 h (100 = growth as untreated, 0 = no growth, -100 = all killed)
Settings in all cases: 10 µM
[1] = test system: DU-145 prostate
[2] = test system: K-562 leukemia
[3] = test system: MALME-3M melanoma
[4] = test system: MDA-MB-231 breast
[5] = test system: RXF 393 renal
[6] = test system: SF-268 CNS
[7] = test system: SF-295 CNS
[8] = test system: SF-539 CNS
[9] = test system: UACC-257 melanoma
[10] = test system: M14 melanoma

Row | SMILES | growth [1] | growth [2] | growth [3] | growth [4] | growth [5] | growth [6] | growth [7] | growth [8] | growth [9] | growth [10]
1 | [Cl][Hg][c]1ccc(Cl)s1 | 62.5% (inactive) | -0.908% (active) | -69.8% (active) | -47.2% (active) | -90% (active) | 25.2% (inactive) | 100% (inactive) | -3.52% (active) | 16.4% (inactive) | -54.5% (active)
2 | O=C(O)c1cc(Cc2ccc(O)c(C(=O)O)c2)ccc1O (tested in a mixture with another compound) | 83% (inactive) | 68.5% (inactive) | 89.6% (inactive) | 66.8% (inactive) | 39.6% (inactive) | 76.9% (inactive) | 13.3% (inactive) | 79.2% (inactive) | 60.5% (inactive) | 80.5% (inactive)
3 | CC12OOC(c3ccccc31)c1c2ccc2ccccc12 (stereo not given) | -95.3% (active) | -82.8% (active) | -88.4% (active) | 49.7% (inactive) | 67.3% (inactive) | 43.1% (inactive) | 82.5% (inactive) | 83% (inactive) | -17% (active) | -7.71% (active)
4 | C#CC1(O)CCC(C(C)(C)C)CC1 (stereo not given) | 114% (inactive) | 121% (inactive) | 115% (inactive) | 119% (inactive) | 115% (inactive) | 103% (inactive) | 97.7% (inactive) | 102% (inactive) | 97% (inactive) | 108% (inactive)
5 | C/C(=C\c1ccc(Cl)c(Cl)c1)[N+](=O)[O-] | 8.46% (active) and 104% (inactive) | 0.843% (active) and 78.6% (inactive) | -55.4% (active) and 105% (inactive) | -26.3% (active) and 101% (inactive) | -91.7% (active) and 100% (inactive) | -19.1% (active) and 102% (inactive) | 94.5% (inactive) | 96.3% (inactive) and 100% (inactive) | -88.8% (active) | -86.8% (active) and 95% (inactive)
6 | CC(C)C1(NC(=O)C2CC3c4cccc5[nH]cc(c45)CC3N(C)C2)OC2(O)C3CCCN3C(=O)C(Cc3ccccc3)N2C1=O (stereo not given) | 104% (inactive) | 69.8% (inactive) | 98.8% (inactive) | 86.9% (inactive) | 96.6% (inactive) | 93.1% (inactive) | 106% (inactive) | 98.8% (inactive) | 93.7% (inactive) | 103% (inactive)
7 | O=S(=O)(F)c1ccc(Cl)cc1 | 130% (inactive) | 112% (inactive) | 123% (inactive) | 115% (inactive) | 112% (inactive) | 97.6% (inactive) | 114% (inactive) | 99.7% (inactive) | 99.1% (inactive) | 104% (inactive)
8 | Cc1cc(C(C)(C)c2ccc(O)c(C)c2)ccc1O | 107% (inactive) | 80.8% (inactive) | 88.4% (inactive) | 80.5% (inactive) | 93.5% (inactive) | 90.3% (inactive) | 104% (inactive) | 92.2% (inactive) | 81.7% (inactive) | 106% (inactive)
9 | N#CCc1ccccc1 | 113% (inactive) | 98.3% (inactive) | 111% (inactive) | 98.4% (inactive) | 111% (inactive) | 93.4% (inactive) | 104% (inactive) | 96.5% (inactive) | 103% (inactive) | 98.5% (inactive)
10 | O=C(CBr)Nc1ccc(Cl)cc1 | 105% (inactive) | 12.8% (inactive) | 29.8% (inactive) | 64.4% (inactive) | 97.7% (inactive) | 88.9% (inactive) | 103% (inactive) | 105% (inactive) | 99.7% (inactive) | 67.2% (inactive)
11 | CC1CCC2(OC1)OC1C(O)C3C4CCC5CC(OC6OC(CO)C(OC7OC(CO)C(O)C(OC8OCC(O)C(O)C8O)C7OC7OC(CO)C(O)C(OC8OC(CO)C(O)C(O)C8O)C7O)C(O)C6O)C(O)CC5(C)C4CCC3(C)C1C2C (stereo not given) | -100% (active) | -100% (active) | 14.8% (inactive) | -70.2% (active) | -71.6% (active) | -39.7% (active) | -77.9% (active) | -53.3% (active) | -85.7% (active) | 62.9% (inactive)
12 | CC(=O)Nc1c2sscc-2n(C)c1=O | -100% (active) | -72.9% (active) | -89.7% (active) | -92.4% (active) | -92.5% (active) | -80.4% (active) | -96.5% (active) | -94.9% (active) | -44.5% (active) | -96.7% (active)
13 | Oc1ccccc1-c1ccccc1 | 103% (inactive) and 113% (inactive) | 93.2% (inactive) and 97.2% (inactive) | 99.1% (inactive) and 106% (inactive) | 95% (inactive) | 99% (inactive) and 106% (inactive) | 98% (inactive) and 104% (inactive) | 105% (inactive) and 112% (inactive) | 103% (inactive) | 97.6% (inactive) and 97.1% (inactive) | 113% (inactive)
14 | COc1cc2c(cc1OC)C13CCN4CC5=CCOC6CC(=O)N2C1C6C5CC43 (stereo not given) | 123% (inactive) and 116% (inactive) | 124% (inactive) and 74.9% (inactive) | 126% (inactive) and 103% (inactive) | 111% (inactive) and 87.4% (inactive) | 127% (inactive) | 103% (inactive) | 105% (inactive) and 134% (inactive) | 96.8% (inactive) and 80.2% (inactive) | 104% (inactive) | 107% (inactive) and 108% (inactive)
15 | COc1cc([C@@H]2c3cc4c(c(O)c3C[C@H]3COC(=O)[C@@H]32)OCO4)cc(OC)c1OC | -28.2% (active) | 7.73% (active) | 40.4% (inactive) | 21% (inactive) | 14.3% (inactive) | 21.5% (inactive) | -22.2% (active) | -18% (active) | 57.5% (inactive) | -66.3% (active)
16 | O=[N+]([O-])c1ccc(N2CCOCC2)c2c1no[n+]2[O-] | 6.63% (active) | -29.6% (active) | -12.6% (active) | 34.3% (inactive) | -31.4% (active) | 4.58% (active) | 20.5% (inactive) | -22.3% (active) | 41% (inactive) | 0.168% (active)
17 | Cc1ccc(C(=O)C2C(c3ccccc3)N2C2CCCCC2)cc1 (stereo not given) | 105% (inactive) and 111% (inactive) | 87.3% (inactive) and 83% (inactive) | 98.1% (inactive) and 97.9% (inactive) | 117% (inactive) and 112% (inactive) | 111% (inactive) and 96.8% (inactive) | 111% (inactive) and 102% (inactive) | 106% (inactive) | 99.9% (inactive) and 103% (inactive) | 89.9% (inactive) and 98.6% (inactive) | 93.8% (inactive) and 92.2% (inactive)
18 | O=C1C(=O)c2ccccc2-c2ccccc21 | -100% (active) | -37.4% (active) | -93.6% (active) | -39% (active) | -93.2% (active) | -88.7% (active) | -97.4% (active) | -92.7% (active) | -95.6% (active) | -83.8% (active)
19 | C/C1=C\[C@H](C)C[C@H](C)OC(=O)C[C@H](c2ccc(O)cc2)NC(=O)[C@@H](Cc2c(Br)[nH]c3ccccc23)N(C)C(=O)[C@H](C)NC(=O)[C@@H](C)C1 | -15.6% (active) | 0.288% (active) | -65% (active) | -33.2% (active) | -49.2% (active) | -30.3% (active) | -61.2% (active) | -36.8% (active) | 0.643% (active) | -71.2% (active)
20 | COc1cc(/C=C/[N+](=O)[O-])cc(Br)c1OC | 66.5% (inactive) | 4.74% (active) | 98.1% (inactive) | 7.14% (active) | -80.5% (active) | 32% (inactive) | 78.3% (inactive) | 28.5% (inactive) | -13.2% (active) | -72.1% (active)
21 | COc1cc([N+](=O)[O-])c2ncccc2c1[N+](=O)[O-] | 98.4% (inactive) | 29.4% (inactive) | 114% (inactive) | 78.2% (inactive) | 59.4% (inactive) | 52.6% (inactive) | 94.3% (inactive) | 13% (inactive) | 50.4% (inactive) | 65.8% (inactive)
22 | COc1ccc(/C=C\[N+](=O)[O-])cc1OC | 60.5% (inactive) and 59.3% (inactive) | 69.7% (inactive) and 27.5% (inactive) | 155% (inactive) and 105% (inactive) | 91.4% (inactive) and 68.9% (inactive) | 4.99% (active) and -51.1% (active) | 73.8% (inactive) and 70.3% (inactive) | 60.6% (inactive) and 85.3% (inactive) | 88.1% (inactive) and 59.3% (inactive) | 33.8% (inactive) and 73% (inactive) | 75.6% (inactive) and 42.5% (inactive)
23 | COc1cc(/C=C(/C)[N+](=O)[O-])ccc1O | 21.7% (inactive) and 17.1% (inactive) | 2.31% (active) and 1.66% (active) | 40% (inactive) and 1.16% (active) | 66.3% (inactive) and 50.5% (inactive) | -57.5% (active) and -94.8% (active) | 47.5% (inactive) and 87.3% (inactive) | 99.2% (inactive) | 57.2% (inactive) and 20.3% (inactive) | 18.2% (inactive) and -56% (active) | 39.6% (inactive)
24 | O=c1[nH]c2ccccc2n1C1CCN(CCCC(c2ccc(F)cc2)c2ccc(F)cc2)CC1 | 56.7% (inactive) and 53.3% (inactive) | -62.4% (active) and -55.3% (active) | -8.01% (active) and -56.3% (active) | 40% (inactive) and 45.2% (inactive) | 52.9% (inactive) and -40.4% (active) | 23.6% (inactive) and 70.8% (inactive) | 6.63% (active) and 25.3% (inactive) | 77.3% (inactive) and -66.9% (active) | -27.7% (active) and 24.7% (inactive) | 14.9% (inactive)
